Hits are enriched below; roughly 18% of the tested compounds scored in any of these assays.
TDP1 block = inhibitors of human tyrosyl-DNA phosphodiesterase TDP1 | Q9NUW8 | recombinant TDP1, AlphaScreen DNA substrate cleavage | Potency, µM (doses to about 130 µM), for the others: at the top dose activity change, negative = inhibition, actives largely listed as inhibitors | 0.28% of 350,000 active; note: potency is the fitted concentration of half-maximal effect; % is set by controls: 0 for no effect and ±100 for the full control effect; nearly all actives have a fitted effect of over 40% in size
Target sequence (Q9NUW8 whole entry, looked up): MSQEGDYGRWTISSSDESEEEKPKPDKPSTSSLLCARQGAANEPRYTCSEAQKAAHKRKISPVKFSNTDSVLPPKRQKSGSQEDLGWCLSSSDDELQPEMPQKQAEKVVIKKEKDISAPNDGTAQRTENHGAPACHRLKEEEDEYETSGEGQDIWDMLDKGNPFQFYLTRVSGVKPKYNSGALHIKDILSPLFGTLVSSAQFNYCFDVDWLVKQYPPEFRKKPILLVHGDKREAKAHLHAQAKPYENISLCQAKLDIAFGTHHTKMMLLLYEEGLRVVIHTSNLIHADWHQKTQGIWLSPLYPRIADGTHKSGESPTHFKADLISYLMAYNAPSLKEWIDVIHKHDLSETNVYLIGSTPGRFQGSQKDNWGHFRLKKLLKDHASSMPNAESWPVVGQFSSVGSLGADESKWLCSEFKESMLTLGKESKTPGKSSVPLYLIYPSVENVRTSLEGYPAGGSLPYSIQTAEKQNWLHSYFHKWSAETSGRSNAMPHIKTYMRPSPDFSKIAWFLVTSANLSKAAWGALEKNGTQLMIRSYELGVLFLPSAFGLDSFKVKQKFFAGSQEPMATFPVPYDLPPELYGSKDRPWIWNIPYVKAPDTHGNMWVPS
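E. coli-derived human Tdp1, 1 nM final. Cpd preinc 15 min RT; substrate 15 nM final, 5 min RT; AS bead mix 10 ug/ml final, 10 min RT. Signal loss = tyrosine-FITC cleavage. No-enzyme wells = max signal.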
HepG2 tox = counter-screen for TGF-b inhibitors: cytotoxicity in HepG2 cells; 0.76% of 410,000 active; Potency, µM (series often up to 46.1 µM), for the others: at the top dose activity change, negative = cytotoxicity, actives largely listed as cytotoxic; HepG2 CAGA-GFP viability, ATP luminescence, 18 h; note: potency is the fitted concentration of half-maximal effect
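HepG2 CAGA-GFP cells (1000/well, DMEM with 1% FBS) received compound, then TGF-beta at 500 pg/mL final, and were incubated 18 hours at 37 degrees C. Viability was read by CellTiter-Glo luminescence. Media-only wells were set as complete cell-killing and DMSO as no toxicity.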
TDP1 cell noCPT = qHTS for Inhibitors of human tyrosyl-DNA phosphodiesterase 1 (TDP1): qHTS in cells in absence of CPT; DT40 Tdp1-/- hTDP1 cells, no CPT, ATP luminescence, 48 h; Potency, µM (highest dose often 46.2 µM), for inactives: top-dose activity change, negative = growth inhibition, actives largely listed as inhibitors; 15% of 420,000 active; note: potency is the fitted concentration of half-maximal effect; % is set by controls: 0 for no effect and ±100 for the full control effect; nearly all actives have a fitted effect of over 55% in size
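No-CPT arm: Tdp1-/-;hTDP1 DT40 cells (400/well) plus compounds, incubated ≥48 hr at 37 °C. Readout CellTiter-Glo luminescence.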
TGFb SMAD3 inh = blocks TGF-b signaling | HepG2 CAGA-GFP TGF-b/SMAD3 reporter, GFP fluorescence, 18 h; TGF-beta stimulated, 500 pg/mL final | Potency, µM (doses to about 46.1 µM), inactives show top-dose activity, negative = inhibition, hits mostly inhibitors | 1.2% of 410,000 active | AID 588855; note: potency is the fitted concentration of half-maximal effect; % is set by controls: 0 for no effect and ±100 for the full control effect; nearly all actives have a fitted effect of over 65% in size
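Inhibition of TGF-beta-driven CAGA-GFP reporter expression in HEPG2 cells is measured by cellular GFP fluorescence after 18 h stimulation with 500 pg/mL recombinant TGF-beta in 1% FBS medium at 37 degrees C.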
IL-1B inflam inh = inhibitors of inflammasome signaling (IL-1 beta secretion); THP-1 LPS/ATP IL-1B secretion, AlphaLISA, 16 h; stronger effect = lower value; activity change, % at 57.5 µM; 4.7% of 360,000 active; in the data active = activity change below about -50%; inconclusive = mostly about -30% to -49%; note: % is set by controls: 0 for no effect and ±100 for the full control effect
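THP-1 cells pretreated 1 hr with compounds (up to 57.5 uM final), then stimulated with LPS (250 ng/mL final) plus ATP (1.25 mM final); secreted IL-1B measured by AlphaLISA after 16 hr, decreased signal indicating inhibition.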
DT40 TDP1 CPT = DT40-hTDP1 cell growth loss with CPT; chicken DT40 Tdp1-/-;hTDP1 cells + 20 nM CPT, ATP luminescence, 48 h; Potency, µM (top dose mostly 46.2 µM), for the others: top-dose activity change, negative = growth inhibition, hits mostly inhibitors; 12% of 420,000 active; note: potency is the fitted concentration of half-maximal effect; % is set by controls: 0 for no effect and ±100 for the full control effect; nearly all actives have a fitted effect of over 55% in size
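Chicken DT40 Tdp1-/- cells complemented with human TDP1, 400 cells/well, exposed to compounds plus 20 nM camptothecin for at least 48 h at 37 C; viability read as ATP content by CellTiter-Glo luminescence.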
Numbers without * were called inactive; ? = inconclusive; · = no result given; ! = not active in a repeat; [ ] = remark or other dose. Unless noted, calls come from the whole dose curve; as a rule, active = well fitted curve in the direction sought with a large enough effect; inconclusive = small, poorly fitted or top-dose-only effect, or another doubt; inactive = no such curve, though single readings can be large; an effect the other way counts as inactive or inconclusive.

SMILES	TDP1 block	HepG2 tox	TDP1 cell noCPT	TGFb SMAD3 inh	IL-1B inflam inh	DT40 TDP1 CPT
O=C1CN=C(c2ccccc2)c2ccccc2N1	·	-15%	17%	0%	25	-3%
CC[C@]1(C(=O)OC)[C@H]2C(=O)N(Cc3ccccc3)C(=O)[C@H]2[C@H]2CN=C(SCc3ccc(C(=O)OC)cc3)N21	-2%[56.1 µM]	-4%	?	-24%	19	21µM*
CC(=O)OC1C[C@]2(C)C(C(C)=O)CCC2C2CCC3=CC(=O)CC[C@@]3(C)C12 (stereo partly specified)	7%	·	?	·	·	?
CCOC(=O)C1(CCOc2ccccc2)CCN(Cc2ccc(C)s2)CC1	5%	-20%	7.3µM*	?	-96*	?
CN(C)C(=O)Nc1cccc(C(F)(F)F)c1	2%	·	·	·	·	·
O=C1NC(=O)N(Cc2ccc(F)cc2)C(=O)/C1=C\C=C\c1ccco1	·	-49%	7.3µM*	?	-96*	7.3µM*
COc1cc2c(cc1OC)[C@@H]1C(=O)c3ccc4c(c3OC1CO2)CC(C(C)C)O4 (stereo partly specified)	19%[56.1 µM]	·	0.082µM*	·	·	0.065µM*
[N-]=[N+]=[N-]	15%	·	·	·	·	·
Cc1cc(OC(=O)CCNC(=O)OC(C)(C)C)c2c3c(c(=O)oc2c1)CCC3	-2%	1%	21µM*	3%	-10	?
O=C1NC(=S)N(c2ccccc2F)C(=O)/C1=C\c1cccs1	-6%	-44%	?	?	-91*	21µM*
COc1cc2c3cc1Oc1c(OC)c(OC)cc4c1[C@@H](Cc1ccc(O)c(c1)Oc1ccc(cc1)C[C@@H]3N(C)CC2)N(C)CC4	10%	·	-22%	·	·	?
COC(=O)c1c(-c2ccc(Cl)cc2)noc1N1CCN(c2ccc(C(C)=O)cc2)CC1	8%	-3%	21µM*	2%	·	?
Clc1ccc(CCNCc2ccncc2)c(Cl)c1	·	-7%	-27%	12%	?	?
C=CCn1c(O)c(C(CC)=NCCc2ccccc2)c(=O)[nH]c1=O	1%	-18%	?	-3%	1	?
COc1cccc(NP(=O)(Oc2ccccc2Cl)Oc2ccccc2Cl)c1	-8%	-55%	18µM*	?	-87*	?
COc1ccc(-c2nc(CSCC(=O)N3CCC4(CC3)OCCO4)c(C)o2)cc1OC	5%	-11%	-23%	2%	19	-28%
CCOC(=O)C1CCN(/C=C2/C(=O)NC(=S)N(c3cccc(OC)c3)C2=O)CC1	1%	-54%	0%	-6%	-16	-3%
CCCCNC(=O)n1c(NC(=O)OC)nc2ccccc21	12%	·	·	·	·	·
CCCCCCn1c(O)c(C=NC2CCN(Cc3ccccc3)CC2)c(=O)[nH]c1=O	1%	3%	10µM*	0%	-28	21µM*
O=C1NC(=O)C(=Cc2ccc(-c3ccccc3[N+](=O)[O-])o2)C(=O)N1	-8%	-45%	13µM*	?	·	7.3µM*
COC(=O)C1=C(c2cccc(OCc3ccccc3)c2)C[C@@H]2CC[C@H]1N2C(=O)NCCCc1ccccc1	0%	-7%	?	?	0	?
COc1ccc(-c2ccc3n2Cc2cnnn2-c2ccccc2-3)cc1	·	2%	?	-25%	-9	?
c1cc(Cc2cnc[nH]2)ccn1	0%	·	·	·	·	·
Cc1ccc2oc(-c3ccc(Cl)cc3)c(O)c(=O)c2c1	0%	-17%	16µM*	?	·	21µM*
CCOC(=O)[C@]12Cc3ccccc3[C@H]1N(CCC(=O)OC)C(=O)c1cc(OC)ccc12	·	·	?	·	-118*	?
SMILES	TDP1 block	HepG2 tox	TDP1 cell noCPT	TGFb SMAD3 inh	IL-1B inflam inh	DT40 TDP1 CPT
O=C(c1ccccc1)N1CCC2(CC1)OCCO2	5%	-2%	6%	0%	1	10%
CCC(C)C1NC(=O)C2CCCN2C(=O)C(CC(C)C)OC(=O)CCNC(=O)C(C)N(C)C(=O)C(C(C)C)N(C)C1=O (stereo unspecified)	·	-37%	4.1µM*	-13%	-14	3.3µM*
Cc1ccc(-n2c(/C=C/c3ccc(Br)s3)nc3ccccc3c2=O)cc1C	3%	-26%	?	0%	·	?
CCCCCCCCC(c1nc2cc(C)c(C)cc2[nH]1)n1c(=O)c(-c2ccccc2Br)nc2ccccc21 (stereo unspecified)	·	-1%	?	0%	0	-23%
Cc1ccc(/C=C2/C(=O)NC(=O)N(C)C2=O)cc1	-6%	11%	-2%	2%	14	-1%
O=P1(Oc2ccccc2)CC=CC(COC(c2ccccc2)(c2ccccc2)c2ccccc2)O1 (stereo unspecified)	7%	-19%	·	16µM*	·	·
BrC(Br)Br	6%	·	·	·	·	·
CN(C)C(=O)Oc1ccc(OCc2nc3ccccc3[nH]2)cc1	5%	-92%	10µM*	6%	-5	9.2µM*
COc1cc2c3cc1Oc1c(OC)c(OC)cc4c1[C@@H](Cc1ccc(OC(=O)c5ccc([N+](=O)[O-])cc5)c(c1)Oc1ccc(cc1)C[C@@H]3N(C)CC2)N(C)CC4	11%	·	·	·	·	·
COc1ccc2c(c1)c(=O)c(C(=O)c1ccc(Cl)cc1)cn2CC(=O)Nc1ccc2c(c1)OCCO2	4%	1%	21µM*	3%	·	18µM*
CCCC[C@@H](C)[C@@H](OC(=O)C[C@@H](CC(=O)O)C(=O)O)[C@H](C[C@@H](C)C[C@H](O)CCCC[C@@H](O)C[C@H](O)[C@H](C)N)OC(=O)C[C@H](CC(=O)O)C(=O)O	12%	·	?	·	·	?
C=CC(=O)OCCN(C)C	9%	·	·	·	·	·
NC1CCCCC1N=Cc1c(O)n(CCc2ccc(F)cc2)c(=O)[nH]c1=O (stereo unspecified)	3%	-5%	18µM*	21%	-6	?
CC[C@@]1(O)CC(O)c2c(cc3c(c2O)C(=O)c2c(O)ccc(O)c2C3=O)C1C(=O)OC (stereo partly specified)	8%[56.1 µM]	·	-16%	·	·	-20%
Cc1cccc(C)c1-n1nnnc1C(c1ccccc1OC(F)(F)F)N1CCC(n2c(=O)[nH]c3ccccc32)CC1 (stereo unspecified)	·	-20%	5.8µM*	11%	-81*	8.2µM*
CN1C(=O)NC(=O)/C(=C/c2ccc([N+](=O)[O-])s2)C1=O	-9%	-21%	3.3µM*	?	-18	4.1µM*
CCOC(=O)[C@]12Cc3ccc4ccccc4c3[C@H]1N(Cc1ccccc1)C(=O)c1ccccc12	·	·	?	·	-56*	?
O=C(CN1CCCCC1c1cccnc1)c1ccccc1 (stereo unspecified)	17%	·	-10%[9.04 µM]	·	·	3%[9.04 µM]
CCCCCN1C(=O)c2cc(OC)ccc2[C@@]2(C(=O)OCC)Cc3cc(Cl)ccc3[C@@H]12	·	·	2.9µM*	·	·	3.3µM*
CC1CCCC(C)N1/N=C/c1c[nH]c2ccc(Br)cc12 (stereo unspecified)	3%	18µM*	?	?	-93*	?
COc1cccc(C2Nc3ccccc3C(=O)N2Cc2ccccc2)c1 (stereo unspecified)	·	-5%	?	-1%	?	-2%

Screening results as filed in PubChem.
